# PubChem BioAssay AID2685 (National Center for Advancing Translational Sciences (NCATS), 2010)
# About 2,100 (0.66%) of roughly 320,000 compounds were called active. Roughly 53% stayed inconclusive and do not appear here. This is one part of a sample in which actives are shown more often than they occur. Calls follow the shape of the dose curve; as a rule, active = well fitted inhibition curve with a large enough effect in the signal ratio, with a control signal flat (not every such curve was filed as active); inconclusive = small, poorly fitted or top-dose-only effect, or effect the other way, or a change in a side signal; inactive = flat fitted curve, though single readings scatter; the % refers to the signal ratio.
# Assay: qHTS Assay for Lipid Storage Modulators in Drosophila S3 Cells;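 as to cell number change: cells counted by Cell Tracker Red CMTPX staining in the red channel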
# Conditions: BODIPY lipid droplet fluorescence, 18-24 h, cells fed with added oleic acid; cell number change: measured here: cell count max response; series mostly up to 46.1 µM
# Method in brief: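 Laser-scanning cytometry quantifies lipid droplet accumulation (500–530 nm total intensity; droplet/cell object ratio) in oleic acid-fed (400 uM added) Drosophila S3 cells treated with a concentration series. 20 uM Triacsin C defined 100% inhibition.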
# Potency is read from the fitted curve at half-maximal effect.
Structure (SMILES),Potency,cell number change [%]
COc1cccc(-c2cc(C(=O)NCC3CCCO3)c3ccccc3n2)c1 (centres undefined),inactive,–
CCc1ccc(S(=O)(=O)Nc2ccncc2)cc1,inactive,-6.32
CCCn1c(SCC(=O)NC2CC2)nnc1-c1cccs1,inactive,9.09
O=[N+]([O-])c1ccc(-c2ccc(/C=N/Nc3nc(N4CCCCC4)nc(N4CCCCC4)n3)o2)cc1,5.17 µM (active),17
CC1(C)Cc2c(cnn2-c2ccc(F)cc2)C(NC(=O)c2ccoc2)C1 (centres undefined),inactive,6.57
COc1ccc(OC)c(CNC(=O)C2CCCN(c3ncnc4c3nc3n4CCCCC3)C2)c1 (centres undefined),2.31 µM (active),-11.8
CCCOc1cccc(C(=O)N(Cc2ccco2)C2CCS(=O)(=O)C2)c1 (centres undefined),inactive,-9.39
CCCNC(=O)CSCc1nc(-c2ccc(SC)cc2)oc1C,inactive,10.2
O=C1CSC(c2ccccc2)N1CC(O)c1ccc([N+](=O)[O-])cc1 (centres undefined),inactive,14
Cc1cc(C(=O)NC2CCCCC2)c(C)n1-c1ccc(F)cc1,inactive,2.04
O=C(OCC(=O)N1CCCC1)c1c(Cl)ccc(Cl)c1Cl,2.91 µM (active),9.01
Cc1ccc(NC(=O)CSc2nc(N)cc(=O)[nH]2)cc1Cl,inactive,22
Nc1cccc(C#Cc2ccc3c(=O)c4ccccc4oc3c2)c1,inactive,-4.2
COc1ccc(Cn2nc(C)cc2C)cc1OC,inactive,–
COc1ccc(NC2CCCN(C(=O)CCOc3ccccc3)C2)cc1 (centres undefined),inactive,2.67
CN(C1CCCC1)C1CCN(C(=O)CNC(=O)/C=C/c2cccc(C(F)(F)F)c2)CC1,inactive,8.56
Cc1cc(C)cc(OCCCCn2cncn2)c1,inactive,7.77
C1=C(CCNc2ncnc3nc[nH]c23)CCCC1,16.4 µM (active),-23.9
COC(=O)c1cccc(NC(=O)NC(=O)c2ccccc2Cl)c1,inactive,-8.19
CCOc1ccc(C(=O)NCC(=O)OCc2ccc(F)cc2Cl)cc1,inactive,13.4
COc1c2ccc(C(=O)NCCCCc3ccccc3)cc2nn1C,inactive,-13.1
CC(=O)Nc1cccc(C(=O)/C=C/c2ccc(/C=C/C(=O)c3cccc(NC(C)=O)c3)cc2)c1,8.2 µM (active),-12.7
COc1ccc(S(=O)(=O)Nc2c(NC3CCCCC3)c3ccccc3oc2=O)cc1Cl,inactive,-20.1

Structure (SMILES),Potency,cell number change [%]
Cc1ccc(C(CNC(=O)Nc2ccccc2)N2CCN(C)CC2)cc1 (centres undefined),7.31 µM (active),20.2
CC(NC(=O)C1CCC1)c1ccccc1 (centres undefined),inactive,–
O=C(NCc1ccccc1)c1cc(-c2cccc(O)c2)on1,inactive,9.36
COc1cccc(NC(=O)CN(C)C(=O)CSc2nc(C)cc(C)n2)c1,inactive,1.93
COc1ccc(C/C(N)=N/n2cnnc2)cc1Cl,inactive,–
COc1cc(NC2CCCCC2O)c2nc(-c3ccc(Cl)cc3)ccc2c1 (centres undefined),14.6 µM (active),-29.8
CC(=O)Nc1ccc(S(=O)(=O)N(C)CC(=O)OCC(=O)N2CCc3ccccc32)cc1,20.6 µM (active),-7.07
COCc1nnc(NS(=O)(=O)c2ccc(F)cc2)s1,inactive,-4.6
C/C(=N/Nc1ccc([N+](=O)[O-])cc1)c1c[nH]c2ccccc12,4.11 µM (active),-24.9
COC(=O)c1cc(OC)c(OC)cc1NC(=S)NC(=O)c1ccco1,18.4 µM (active),-15.6
NC(=O)N/N=C(/CCCCCC/C(=N\NC(N)=O)c1ccccc1)c1ccccc1,inactive,2.15
CC1(C)CC2CC(C)(CN2C(=O)COC(=O)c2ccc(Cl)c(N)c2)C1 (centres undefined),inactive,7.11
COCCNCC1C(Oc2ccc(Cl)cc2)C(=O)N1c1ccccc1C (centres undefined),inactive,19.6
Cc1cc(Cl)c2oc(C(=O)N(C)CCCCN3CCOCC3)c(C)c2c1,1.3 µM (active),-10.7
CSc1ccc(/C=C/C(=O)c2ccc(NC(C)=O)cc2)cc1,inactive,–
O=C(NCc1ccc(F)cc1)C1CCCN1C(=O)Nc1ccc(F)cc1 (centres undefined),inactive,12.2
Cc1ccc(SC(C)C(=O)Nc2ncn[nH]2)cc1 (centres undefined),inactive,–
CCCN1CCC(NC(=S)Nc2ccc(S(N)(=O)=O)cc2)CC1,inactive,-2.79
COc1ccc(S(=O)(=O)N2CCc3ccccc3C2)cc1,inactive,4.92
COc1cccc(C(=O)NCCS(=O)(=O)NCCc2ccc(OC)c(OC)c2)c1,inactive,–
COc1ccc(N2CCCC2)c(NC(=O)c2ccc([N+](=O)[O-])o2)c1,10.3 µM (active),16.1
COC(=O)c1ccc(N2CCN(c3ccccc3)CC2)c(N)c1,inactive,6.3
Cc1ccc(NC(=O)CCNS(=O)(=O)c2ccc3[nH]c(=O)oc3c2)c(Cl)c1,inactive,-2.47

Structure (SMILES),Potency,cell number change [%]
N#Cc1c(OCC(=O)c2ccccc2)nc2c(c1-c1ccco1)CCc1ccccc1-2,8.2 µM (active),-13
CCC(Sc1nc2ccccc2c(=O)[nH]1)C(=O)O (centres undefined),inactive,-2.97
Cc1cc(=O)oc2c3c(cc(OCC(=O)NCC(=O)O)c12)OC(C)(C)CC3,inactive,13.8
COC(=O)[C@@H](NC(=O)Nc1ccc(OC)cc1)C(C)C,inactive,-11.6
Cc1cc(C)cc(-n2ccn(CC(=O)NCCc3ccccc3)c(=O)c2=O)c1,inactive,-3.95
O=C(Nc1ccc(F)cc1)C1CCCN(S(=O)(=O)c2ccc3[nH]c(=O)ccc3c2)C1 (centres undefined),inactive,23.9
O=S(=O)(Nc1cccnc1)c1ccc(Br)c2ccccc12,7.31 µM (active),-5.22
COc1ccc(C(=O)N2CCN(S(=O)(=O)c3ccc(C)cc3)CC2)cc1S(=O)(=O)N1CCOCC1,inactive,3.33
COc1ccc(N2C(=O)CC(NC3CCCCNC3=O)C2=O)cc1 (centres undefined),inactive,5.19
COc1cccc(C2NC(=O)NC(C)=C2C(=O)Nc2cc(OC)ccc2OC)c1 (centres undefined),inactive,10.2
O=C(NCc1nc2ccccc2[nH]1)C1=C[C@H](c2csc3ccccc23)C[C@H](OCc2ccc(CO)cc2)O1,inactive,13.4
N#C/C(=C\c1ccc(-c2ccc(F)cc2)o1)C(=O)Nc1nc(-c2cccs2)cs1,inactive,-13
O=C(O)c1ccc(CSc2nnc(-c3ccco3)o2)cc1,1.84 µM (active),–
Cc1[nH]n(-c2ccccc2)c(=O)c1C(=O)c1ccc([N+](=O)[O-])cc1,inactive,5.62
Cn1c(=O)c(C(=O)NNC(=O)c2ccccc2Br)c(O)c2ccccc21,inactive,7.83
NC(=O)N/N=C/c1cn(-c2ccccc2)nc1-c1ccccc1,inactive,15.1
CCN1CCCC1CNCc1ccccc1OCc1ccc(F)cc1 (centres undefined),inactive,13.4
O=S(=O)(/N=C(/c1ccc(F)cc1)N1CCCCC1)c1ccc(Cl)cc1,inactive,-6.48
COc1ccc(/C=C/C(=O)c2ccc(Cl)cc2)c(OC)c1,inactive,-5.6
CCOc1cc(-c2cc(-c3ccc(C)o3)nc(N)c2C#N)ccc1O,inactive,-0.884
COc1cc(C(=O)OCC(=O)N2CCCCC2C)cc(NC(=O)c2cccs2)c1OC (centres undefined),inactive,7.36
Nc1[nH]ncc1C(=O)Nc1cccc(C(F)(F)F)c1,inactive,-8.81
CCOC(=O)c1cccc(NC(=O)CNC(=O)C2CCCCC2)c1,inactive,12.1

Structure (SMILES),Potency,cell number change [%]
Cc1ccc(N(C)S(=O)(=O)c2cccc(C(=O)NCC(c3ccco3)N3CCCC3)c2)cc1 (centres undefined),7.31 µM (active),-25.8
Cc1cccc(C)c1NC(=S)NCCCN1CCCC1=O,0.461 µM (active),-0.836
CCOC(=O)C1CCCN(C2CC(=O)N(c3ccc(C(C)C)cc3)C2=O)C1 (centres undefined),inactive,15.9
O=C(C1CCN(C2CCN(C/C=C/c3ccccc3)CC2)CC1)N1CCOCC1,inactive,7.25
O=C(c1sc(N2CCOCC2)nc1-c1ccccc1)N1CCCCC1,inactive,3.25
C/C(=N\NC(=O)c1ccc(F)cc1)c1cccc(NC(=O)c2cccc(F)c2)c1,inactive,11.9
CCNc1nc(NCC)n2c(SCC(=O)Nc3ccccc3)nnc2n1,inactive,9.23
COc1ccc(S(=O)(=O)N(CC(=O)NCCC(C)C)c2ccccc2)cc1OC,inactive,-21.6
COc1ccc(/C(C)=N/NC(=S)NCCc2ccccc2)cc1,inactive,–
CCc1ccc(NC(=S)N(CCN2CCOCC2)Cc2ccccc2F)cc1,inactive,13.9
Cc1ccc(OCC(=O)NNC(=S)NC(=O)c2ccc(Br)o2)c(C)c1,inactive,7.54
COC(=O)C(NC(=O)c1ccccc1Cl)(Nc1ncc(S(=O)(=O)c2ccc([N+](=O)[O-])cc2)s1)C(F)(F)F (centres undefined),20.6 µM (active),9.68
COc1ccc(/C=N/NC(=O)c2cccc(NC(=O)c3ccccc3Cl)c2)cc1,inactive,-0.417
COc1ccccc1COC(=O)c1ccc(S(=O)(=O)N2CCOCC2)cc1,inactive,-3.67
Cc1cc(=O)oc2c(C)c(OCC(=O)NCCCN3CCCC3=O)ccc12,inactive,-21.7
COc1ccc(CNC(=O)CN2C(=O)NC(C)(c3ccc(C(C)(C)C)cc3)C2=O)cc1 (centres undefined),inactive,5.69
COc1ccc(S(=O)(=O)N2CCC(C(=O)NCc3cccc(OC)c3)CC2)cc1,inactive,29.1
CCc1ccc(-c2cc(C)no2)cc1S(=O)(=O)NCCc1ccccc1,inactive,13.1
CCCCn1c(N)c(N(CC)C(=O)c2ccc([N+](=O)[O-])c(C)c2)c(=O)[nH]c1=O,inactive,6.41
COc1ccccc1-c1nnc(C2CCN(S(=O)(=O)c3ccccc3[N+](=O)[O-])CC2)o1,inactive,–
COc1ccc(Nc2ccncc2[N+](=O)[O-])cc1,inactive,12.3
COc1cc(/C=C(/C#N)C(=O)NCc2ccccc2)cc(OC)c1OC,inactive,-27.2
O=C(NC(=S)NNC(=O)c1ccco1)c1ccc(F)cc1,18.4 µM (active),4.58
